# Sampled rows, rich in hits. Any-hit rate of the full collection: about 11%.
# Sm TGR block: inhibitors of Schistosoma mansoni thioredoxin glutathione reductase; Q962Y6; purified TGR, DTNB reduction, TNB absorbance 405 nm; Potency, µM (series often up to 114 µM), inactives show top-dose activity change, negative = inhibition, actives largely listed as inhibitors; 360,000 compounds, 3% hits; AID 485364; further: on the % scale 0 is the no-effect control and ±100 the full control effect; nearly all actives have a fitted effect of over 60% in size
#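 Kinetic colorimetric format: TGR-catalysed, NADPH-driven DTNB reduction monitored via TNB absorbance. Enzyme dispensed at 20 nM; compound exposure 15 min at room temperature before reaction start.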
# Pf growth 96h: P. falciparum growth inhibition at 96 hours; P. falciparum luciferase reporter growth, 96 h; Potency, µM (top dose mostly 28.7 µM), for the others: top-dose activity change, negative = inhibition, actives largely listed as inhibitors; 320,000 compounds, 6.9% hits; AID 504834; further: on the % scale 0 is the no-effect control and ±100 the full control effect
#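 P. falciparum expressing integrated firefly luciferase, in erythrocytes at 2% hematocrit, 0.05% parasitemia, incubated with compounds 96 h at 37 C, 5% CO2. Growth inhibition read as loss of luminescence; two-generation exposure targets delayed-death apicoplast inhibitors.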
# AMA1 RON2 block: inhibitors of Plasmodium falciparum AMA1-RON2 interaction | AlphaScreen AMA1-biotinylated RON2 peptide binding | Potency, µM (titrated, usually from 58.2 µM), for the others: at the top dose activity change, negative = inhibition, actives largely listed as inhibitors | 360,000 compounds, 0.2% hits | AID 720542;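 further: 0% = vehicle wells and -100% = peptide control; nearly all actives have a fitted effect of over 45% in size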
#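 AMA1 (3D7) with his tag at 25 nM final met compounds first, then biotinylated RON2 peptide at 25 nM; detection used donor plus acceptor beads, 10 µg/mL apiece, read by AlphaScreen after 30 min at room temperature.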
# NS1 function inh: influenza NS1 inhibition; Potency, µM (highest dose often 46.1 µM), without a hit: at the top dose activity, positive = more growth; 270,000 compounds, 0.4% hits; calls by dose curve; further: actives are rising curves; nearly all actives have a fitted effect of over 50% in size
#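 Growth recovery, yeast-based: influenza A NS1 expressed in S. cerevisiae causes slow growth, and suppressors are detected by OD600. The parent strain without NS1 is used as positive control.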
# Pf growth 48h: P. falciparum growth inhibition at 48 hours (one generation) | AID 504832 | P. falciparum luciferase growth in erythrocytes, 48 h | Potency, µM (highest dose often 28.7 µM), for the others: at the top dose activity change, negative = inhibition, actives largely listed as inhibitors | 310,000 compounds, 5.9% hits; further: on the % scale 0 is the no-effect control and ±100 the full control effect
#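 First compound was added to culture medium, then infected red cells at 0.1% parasitemia and 2% hematocrit (final). After incubation at 37 C under 5% CO2, luciferase detection reagent was dispensed and light output recorded.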
# * hit, by the source's call; u = inconclusive; x = no result given. Unless noted, the call rests on the fitted dose curve; in most records, active means well fitted curve in the direction sought with a large enough effect; inconclusive means small, poorly fitted or top-dose-only effect, or another doubt; inactive means no such curve, though single readings can be large; an effect the other way counts as inactive or inconclusive. Potency means the concentration at half of the fitted maximal effect.
SMILES,Sm TGR block,Pf growth 96h,AMA1 RON2 block,NS1 function inh,Pf growth 48h
COc1ccc(/C=N/NC(=O)c2nn(-c3ccc(Cl)cc3)c(=O)c3c(N)scc23)cc1,-24%,8.3µM*,24%,26%,x
COc1cccc(-c2c(-c3cc(OC)cc(OC)c3)n(C)c3ccc(-c4ccc5[nH]ccc5c4)cc23)c1,-5%,u,-2%,x,5.9µM*
COC(=O)c1ccccc1S(=O)(=O)N1CCC(C(=O)OCc2ccc([N+](=O)[O-])cc2)CC1,0%,14%,-14%,x,2%
COc1ccc([C@@H]2[C@@H]3C(=O)N(C(C)(C)C)C(=O)[C@@H]3[C@]3(Cc4ccc(Cl)cc4)C(=O)N(c4ccc(OC)cc4)C(=O)N23)cc1,2%,13µM*,-7%,x,u
CN(C)/C=C1\C(=O)Nc2ccccc21,1%,x,15%,6%,4%
CCCS(=O)(=O)c1nc(S(=O)(=O)c2ccc(C)cc2)c(N2CCC(O)CC2)s1,-6%,-10%,7%,-2%,-6%
COc1ccc(Cl)cc1NS(=O)(=O)c1cccc(C(=O)NCCCN2CCCC2=O)c1,-1%,-14%,-14%,-6%,-9%
O=[N+]([O-])c1cc(C=Nc2cccc3c(O)cccc23)ccc1Cl,40µM*,-28%,x,-18%,21%
CCOC(=O)c1ccc(NS(=O)(=O)c2ccc3c(c2)CCN3C(=O)CC)cc1,-27%,x,x,x,x
Clc1ccc(OCCn2ccnc2)c(Br)c1,8%,u,9%,-10%,x
Cc1cccc(NC(=O)N2CCC(CN3CCOCC3)CC2)c1C,4%,x,x,x,x
OC(c1ccc(Cl)cc1Cl)C(Cc1cccnc1)n1cncn1 (stereo not given),-13%,13µM*,-4%,2%,u
Cc1cccc(C)c1Nc1nnc(SCC(=O)NCc2ccco2)s1,-19%,0.83µM*,0%,8%,u
Cc1nccn1C[C@@H]1CCc2c(c3ccccc3n2C)C1=O,4%,6%,-5%,-16%,19%
O=C(COC(=O)COc1ccc(Cl)cc1)Nc1ncc(Br)s1,-30%,32%,-12%,x,5%
COc1cccc(N/N=C(\C#N)S(=O)(=O)C(C)(C)C)c1,2%,25%,-11%,x,4%
O=C1CSC(c2ccncc2)N1Cc1ccco1 (stereo not given),22µM*,u,1%,1%,3%
CCOC(=O)C(CCc1ccccc1)NC1CCc2ccccc2N(CC(=O)O)C1=O (stereo not given),x,12µM*,x,x,9.5µM*
CC(C)c1nc(CNC(=O)CC2C(=O)NCCN2Cc2ccc(F)cc2Cl)cs1 (stereo not given),u,-25%,18%,17%,u
CC1(C(=O)NCc2ccccc2)CCC(=O)N1C1CC1 (stereo not given),x,x,2%,x,x
O=C(/C=C/c1cn(CC(O)CN2CCCCCC2)c2ccccc12)c1cccs1 (stereo not given),-21%,-9%,-20%,4%,12µM*
Cc1cnc(NS(=O)(=O)c2ccccc2)c(C)n1,-7%,44%,12%,6%,x
CCc1cccc(NC(=S)Nc2cccc3ccccc23)c1,-1%,0%,88%,24%,u
Cc1noc(C)c1S(=O)(=O)N(C)C[C@H]1Oc2ccc(NS(=O)(=O)c3ccccc3)cc2C(=O)N([C@H](C)CO)C[C@@H]1C,x,x,2%,x,x
O=C(NCc1ccc(Cl)s1)C1CCC(=O)N(CCc2cccc(F)c2)C1 (stereo not given),4%,0%,2%,3%,15%
COc1ccc(-n2c(/C=C3\C(=O)N(C)c4ccccc43)nc3ccccc3c2=O)cc1,31%,12µM*,-4%,-6%,6.6µM*
CCCn1c(=O)c2c(C(=O)OCC)cc(-c3ccco3)nc2n(CCC)c1=O,-17%,1.5µM*,1%,3%,x
COc1ccc(N2CC(C(=O)Nc3nnc(SCC(=O)NCc4ccco4)s3)CC2=O)cc1 (stereo not given),28µM*,u,-6%,3%,-2%
COc1ccc(CN2CCCC(C(=O)c3ccc(Cl)cc3)C2)c(O)c1 (stereo not given),-24%,-72%,1%,-11%,0.83µM*

# Compound activity: PubChem, National Center for Advancing Translational Sciences (NCATS)
